In the supplement of paper PMC10849652:
Targets with a hit are over-represented here; the source holds about 7,900 in all. About 0.6% of all pairs of compound and target were hits.

Assays:
Test in all cases: log2 fold change, soluble protein after heating vs DMSO (PISA); higher = thermal stabilisation; K562 cells, 10 uM, 30 min; active = over 0.2 and 3.5 SD of the protein, either way, in both replicates (recomputed)
saracatinib = compound: CN1CCN(CCOc2cc(OC3CCOCC3)c3c(Nc4c(Cl)ccc5c4OCO5)ncnc3c2)CC1 [saracatinib]
In short: (§1)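 K562 cells at 2×10^6 cells/mL were treated with 10 μM compound for 30 min. Aliquots were heated for 3 min across 48°C-58°C, pooled, and extracted in PBS with 0.5% NP-40 at 4°C; soluble protein was the supernatant after 21,000xg for 90 min. Soluble protein was quantified by TMTpro 16plex LC-MS/MS with channel sums equalised, and reported as log2 fold change in thermal stability against DMSO controls, with values from duplicates.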

Tubastatin A = compound: CN1CCc2c(c3ccccc3n2Cc2ccc(C(=O)NO)cc2)C1 [Tubastatin A]
In short: as §1

[1] = compound: CNC(=O)C1=CC=CC=C1NC2=NC(=NC=C2Cl)NC3=C(C=C(C=C3)N4CCOCC4)OC
In short: as §1

defactinib = compound: CNC(=O)c1ccc(Nc2ncc(C(F)(F)F)c(NCc3nccnc3N(C)S(C)(=O)=O)n2)cc1 [defactinib]
In short: as §1

rucaparib = compound: CNCc1ccc(-c2[nH]c3cc(F)cc4c3c2CCNC4=O)cc1 [rucaparib]
In short: as §1

[2] = compound: CNc1nc(-c2ccc3c(N)n[nH]c3c2)cc(N2C[C@@H](C(=O)NC3CCCCC3)CC[C@H]2C)n1
In short: as §1

encorafenib = compound: COC(=O)N[C@@H](C)CNc1nccc(-c2cn(C(C)C)nc2-c2cc(Cl)cc(NS(C)(=O)=O)c2F)n1 [encorafenib]
In short: as §1

[3] = compound: COC(=O)[C@H](CCSC)NC(=O)C1=C(C=C(C=C1)NC[C@H](CS)N)C2=CC=CC=C2
In short: as §1

[4] = compound: COC1=CC=C(C=C1)CN2C=CC3=C2C=C(C=C3)C(=O)NO
In short: as §1

idasanutlin = compound: COc1cc(C(=O)O)ccc1NC(=O)[C@@H]1N[C@@H](CC(C)(C)C)[C@](C#N)(c2ccc(Cl)cc2F)[C@H]1c1cccc(Cl)c1F [idasanutlin]
In short: as §1

alisertib = compound: COc1cc(Nc2ncc3c(n2)-c2ccc(Cl)cc2C(c2c(F)cccc2OC)=NC3)ccc1C(=O)O [alisertib]
In short: as §1

gefitinib = compound: COc1cc2ncnc(Nc3ccc(F)c(Cl)c3)c2cc1OCCCN1CCOCC1 [gefitinib]
In short: as §1

[5] = compound: COc1cccc2cc(-c3nc([C@H]4CC[C@H](C(=O)O)CC4)n4ncnc(N)c34)[nH]c12
In short: as §1

sotrastaurin = compound: CN1CCN(c2nc(C3=C(c4c[nH]c5ccccc45)C(=O)NC3=O)c3ccccc3n2)CC1 [sotrastaurin]
In short: as §1

filanesib = compound: CON(C)C(=O)N1N=C(c2cc(F)ccc2F)S[C@@]1(CCCN)c1ccccc1 [filanesib]
In short: as §1

[6] = compound: COc1cc2nc(-c3cc(F)ccc3O)nc(N[C@@H]3CNC[C@H]3C(C)(C)O)c2cc1OC
In short: as §1

lapatinib = compound: CS(=O)(=O)CCNCc1ccc(-c2ccc3ncnc(Nc4ccc(OCc5cccc(F)c5)c(Cl)c4)c3c2)o1 [lapatinib]
In short: as §1

pictilisib = compound: CS(=O)(=O)N1CCN(Cc2cc3nc(-c4cccc5[nH]ncc45)nc(N4CCOCC4)c3s2)CC1 [pictilisib]
In short: as §1

alvocidib = compound: CN1CC[C@H](c2c(O)cc(O)c3c(=O)cc(-c4ccccc4Cl)oc23)[C@H](O)C1 [alvocidib]
In short: as §1

zotarolimus = compound: CO[C@H]1C[C@@H]2CC[C@@H](C)[C@@](O)(O2)C(=O)C(=O)N2CCCC[C@H]2C(=O)O[C@H]([C@H](C)C[C@@H]2CC[C@H](n3cnnn3)[C@H](OC)C2)CC(=O)[C@H](C)/C=C(\C)[C@@H](O)[C@@H](OC)C(=O)[C@H](C)C[C@H](C)/C=C/C=C/C=C/1C [zotarolimus]
In short: as §1

Measured: log2 fold change

U2AF1L5 (UniProt P0DN76)
inactive: saracatinib -0.013 | Tubastatin A 0.072 | [1] 0.084 | defactinib -0.409 | rucaparib 0.236 | [2] -0.023 | encorafenib 0.23 | [3] 0.107 | [4] -0.034 | idasanutlin -0.051 | alisertib -0.517 | gefitinib -0.048 | [5] -0.238

TMEM41A (UniProt Q96HV5)
UniProt Q96HV5, sequence (Q96HV5 whole entry, looked up): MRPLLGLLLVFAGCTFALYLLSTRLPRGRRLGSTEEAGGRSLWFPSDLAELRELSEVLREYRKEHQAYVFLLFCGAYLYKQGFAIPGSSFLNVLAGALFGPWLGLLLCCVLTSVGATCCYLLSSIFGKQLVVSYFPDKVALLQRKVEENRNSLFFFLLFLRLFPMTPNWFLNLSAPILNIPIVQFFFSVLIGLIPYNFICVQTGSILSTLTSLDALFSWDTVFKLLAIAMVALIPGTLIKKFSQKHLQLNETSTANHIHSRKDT
inactive: saracatinib 0.03 | sotrastaurin -0.057 | Tubastatin A -0.068 | [1] 0.008 | defactinib 0.003 | rucaparib -0.009 | [2] -0.011 | encorafenib 0.025 | [3] -0.012 | [4] -0.123 | filanesib -0.158 | idasanutlin 0.024 | alisertib -0.096 | [6] 0.088 | gefitinib 0.034 | [5] 0.092 | lapatinib -0.106 | pictilisib -0.047

TMEM104 (UniProt Q8NE00)
UniProt Q8NE00, sequence (Q8NE00 whole entry, looked up): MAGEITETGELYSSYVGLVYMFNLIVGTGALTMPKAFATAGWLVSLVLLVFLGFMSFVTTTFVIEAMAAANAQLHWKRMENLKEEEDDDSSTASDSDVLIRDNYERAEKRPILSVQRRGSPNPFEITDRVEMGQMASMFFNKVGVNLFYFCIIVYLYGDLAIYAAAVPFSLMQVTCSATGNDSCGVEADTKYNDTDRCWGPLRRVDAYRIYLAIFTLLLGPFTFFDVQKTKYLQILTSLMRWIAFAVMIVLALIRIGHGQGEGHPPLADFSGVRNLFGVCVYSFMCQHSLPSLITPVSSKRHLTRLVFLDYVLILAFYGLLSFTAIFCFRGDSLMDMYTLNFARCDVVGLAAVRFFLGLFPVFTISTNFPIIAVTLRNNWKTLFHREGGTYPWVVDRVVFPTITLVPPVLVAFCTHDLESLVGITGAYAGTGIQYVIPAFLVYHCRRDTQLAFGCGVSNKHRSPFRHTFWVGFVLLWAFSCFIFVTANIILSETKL
inactive: saracatinib -0.024 | alvocidib -0.013 | [1] -0.007 | rucaparib 0.06 | [2] -0.122 | encorafenib 0.056 | [4] 0.134 | zotarolimus -0.01 | idasanutlin -0.081 | alisertib -0.012 | [6] 0.016 | gefitinib 0.061 | [5] 0.164 | lapatinib -0.156 | pictilisib -0.341

WDR46, A0A0G2JJL1
inactive: saracatinib 0.065 | sotrastaurin 0.052 | Tubastatin A -0.095 | [1] 0.007 | defactinib 0.408 | rucaparib 0.293 | [2] 0.119 | encorafenib 0.044 | [3] -0.138 | [4] -0.108 | filanesib 0.533 | alisertib -0.167 | [6] -0.134 | gefitinib 0.039 | [5] -0.207 | lapatinib 0.154

TOM1 (UniProt O60784)
UniProt O60784, sequence (O60784 whole entry, looked up): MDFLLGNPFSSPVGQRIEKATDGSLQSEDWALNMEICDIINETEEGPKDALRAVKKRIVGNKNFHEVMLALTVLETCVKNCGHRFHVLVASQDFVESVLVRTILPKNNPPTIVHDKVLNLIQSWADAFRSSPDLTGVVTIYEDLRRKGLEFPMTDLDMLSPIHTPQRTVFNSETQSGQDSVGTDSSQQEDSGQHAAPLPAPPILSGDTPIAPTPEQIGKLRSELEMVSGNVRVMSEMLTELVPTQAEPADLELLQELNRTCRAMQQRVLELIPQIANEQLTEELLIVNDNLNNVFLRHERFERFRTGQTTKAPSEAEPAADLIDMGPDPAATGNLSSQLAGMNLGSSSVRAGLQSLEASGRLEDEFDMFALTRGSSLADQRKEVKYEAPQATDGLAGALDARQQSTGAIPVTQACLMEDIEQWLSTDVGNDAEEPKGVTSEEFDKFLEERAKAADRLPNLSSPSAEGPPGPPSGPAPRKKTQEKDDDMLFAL
inactive: sotrastaurin -0.033 | Tubastatin A 0.002 | [1] -0.113 | [4] 0.078 | filanesib -0.061 | alisertib 0.103 | [5] 0.094 | pictilisib 0.171

TMEM184C (UniProt Q9NVA4)
UniProt Q9NVA4, sequence (Q9NVA4 whole entry, looked up): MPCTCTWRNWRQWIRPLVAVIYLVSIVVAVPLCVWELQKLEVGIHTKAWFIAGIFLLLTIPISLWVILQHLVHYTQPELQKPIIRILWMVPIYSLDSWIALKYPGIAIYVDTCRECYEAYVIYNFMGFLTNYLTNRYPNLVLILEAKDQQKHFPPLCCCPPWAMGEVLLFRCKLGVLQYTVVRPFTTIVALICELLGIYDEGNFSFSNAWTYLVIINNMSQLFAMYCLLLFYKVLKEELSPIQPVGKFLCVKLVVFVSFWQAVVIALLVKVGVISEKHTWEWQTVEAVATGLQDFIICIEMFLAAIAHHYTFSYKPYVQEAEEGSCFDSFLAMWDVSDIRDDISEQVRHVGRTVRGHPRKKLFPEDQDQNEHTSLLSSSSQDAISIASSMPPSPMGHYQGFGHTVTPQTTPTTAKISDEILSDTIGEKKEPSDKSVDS
inactive: saracatinib 0.022 | sotrastaurin 0.139 | alvocidib -0.123 | Tubastatin A 0.022 | defactinib -0.049 | rucaparib 0.028 | [2] -0.182 | encorafenib 0.051 | [3] 0.118 | [4] -0.006 | filanesib 0.162 | zotarolimus -0.11 | idasanutlin -0.112 | alisertib 0.059 | gefitinib -0.043 | [5] 0.077 | pictilisib 0.162

TMEM268 isoform 3 (UniProt Q5VZI3)
UniProt Q5VZI3, sequence (Q5VZI3 whole entry, looked up): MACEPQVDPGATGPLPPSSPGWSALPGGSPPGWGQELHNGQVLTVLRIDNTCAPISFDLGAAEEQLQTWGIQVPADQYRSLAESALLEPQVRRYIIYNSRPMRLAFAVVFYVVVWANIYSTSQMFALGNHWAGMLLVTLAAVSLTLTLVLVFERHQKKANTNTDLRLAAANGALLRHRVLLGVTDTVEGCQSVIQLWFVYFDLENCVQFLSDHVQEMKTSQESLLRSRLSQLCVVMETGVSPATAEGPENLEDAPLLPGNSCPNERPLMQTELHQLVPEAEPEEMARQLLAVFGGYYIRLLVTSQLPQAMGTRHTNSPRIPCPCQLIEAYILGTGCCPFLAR
inactive: saracatinib 0.033 | sotrastaurin -0.103 | alvocidib 0.069 | Tubastatin A 0.131 | [1] -0.017 | rucaparib -0.021 | [2] 0.046 | encorafenib -0.19 | filanesib -0.064 | zotarolimus 0.104 | idasanutlin -0.135 | alisertib 0.014 | [6] -0.25 | gefitinib -0.079 | [5] 0.001 | lapatinib 0.09 | pictilisib -0.088

TMEM9B (UniProt Q9NQ34)
UniProt Q9NQ34, sequence (Q9NQ34 whole entry, looked up): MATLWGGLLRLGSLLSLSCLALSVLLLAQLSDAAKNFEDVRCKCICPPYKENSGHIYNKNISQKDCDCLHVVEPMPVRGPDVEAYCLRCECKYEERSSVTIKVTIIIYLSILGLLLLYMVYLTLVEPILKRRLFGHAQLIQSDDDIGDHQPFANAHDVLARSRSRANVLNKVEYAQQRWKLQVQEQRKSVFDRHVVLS
inactive: sotrastaurin 0.019 | alvocidib 0.075 | Tubastatin A -0.033 | [1] -0.029 | defactinib -0.029 | rucaparib -0.02 | encorafenib 0.063 | [3] -0.001 | [4] 0.001 | filanesib -0.039 | zotarolimus 0.014 | idasanutlin 0.036 | alisertib -0.032 | [6] 0.011 | gefitinib -0.047 | [5] -0.068 | lapatinib -0.118 | pictilisib 0.07

TMEM179B (UniProt Q7Z7N9)
UniProt Q7Z7N9, sequence (Q7Z7N9 whole entry, looked up): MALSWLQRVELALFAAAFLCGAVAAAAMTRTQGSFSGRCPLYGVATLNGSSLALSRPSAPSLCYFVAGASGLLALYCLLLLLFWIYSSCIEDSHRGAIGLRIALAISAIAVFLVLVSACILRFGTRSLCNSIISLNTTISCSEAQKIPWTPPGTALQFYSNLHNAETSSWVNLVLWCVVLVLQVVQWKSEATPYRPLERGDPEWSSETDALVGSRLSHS
inactive: sotrastaurin 0.151 | alvocidib 0.097 | Tubastatin A 0.036 | [1] 0.044 | rucaparib 0.026 | encorafenib -0.015 | [4] -0.019 | filanesib -0.162 | zotarolimus -0.205 | idasanutlin 0.088 | alisertib -0.007 | [6] -0.03 | gefitinib 0.039 | [5] 0.175 | lapatinib 0.032 | pictilisib 0.036

UBA52 (UniProt P62987)
inactive: sotrastaurin -0.029 | alvocidib 0.339 | Tubastatin A -0.004 | [1] -0.008 | defactinib 0.221 | rucaparib 0.421 | encorafenib 0.152 | [3] 0.08 | [4] 0 | filanesib 0.519 | zotarolimus -0.171 | idasanutlin 0.308 | alisertib -0.131 | [6] -0.203 | [5] -0.275 | lapatinib 0.141 | pictilisib -0.177

UBE3B (UniProt Q7Z3V4)
UniProt Q7Z3V4, sequence (Q7Z3V4 whole entry, looked up): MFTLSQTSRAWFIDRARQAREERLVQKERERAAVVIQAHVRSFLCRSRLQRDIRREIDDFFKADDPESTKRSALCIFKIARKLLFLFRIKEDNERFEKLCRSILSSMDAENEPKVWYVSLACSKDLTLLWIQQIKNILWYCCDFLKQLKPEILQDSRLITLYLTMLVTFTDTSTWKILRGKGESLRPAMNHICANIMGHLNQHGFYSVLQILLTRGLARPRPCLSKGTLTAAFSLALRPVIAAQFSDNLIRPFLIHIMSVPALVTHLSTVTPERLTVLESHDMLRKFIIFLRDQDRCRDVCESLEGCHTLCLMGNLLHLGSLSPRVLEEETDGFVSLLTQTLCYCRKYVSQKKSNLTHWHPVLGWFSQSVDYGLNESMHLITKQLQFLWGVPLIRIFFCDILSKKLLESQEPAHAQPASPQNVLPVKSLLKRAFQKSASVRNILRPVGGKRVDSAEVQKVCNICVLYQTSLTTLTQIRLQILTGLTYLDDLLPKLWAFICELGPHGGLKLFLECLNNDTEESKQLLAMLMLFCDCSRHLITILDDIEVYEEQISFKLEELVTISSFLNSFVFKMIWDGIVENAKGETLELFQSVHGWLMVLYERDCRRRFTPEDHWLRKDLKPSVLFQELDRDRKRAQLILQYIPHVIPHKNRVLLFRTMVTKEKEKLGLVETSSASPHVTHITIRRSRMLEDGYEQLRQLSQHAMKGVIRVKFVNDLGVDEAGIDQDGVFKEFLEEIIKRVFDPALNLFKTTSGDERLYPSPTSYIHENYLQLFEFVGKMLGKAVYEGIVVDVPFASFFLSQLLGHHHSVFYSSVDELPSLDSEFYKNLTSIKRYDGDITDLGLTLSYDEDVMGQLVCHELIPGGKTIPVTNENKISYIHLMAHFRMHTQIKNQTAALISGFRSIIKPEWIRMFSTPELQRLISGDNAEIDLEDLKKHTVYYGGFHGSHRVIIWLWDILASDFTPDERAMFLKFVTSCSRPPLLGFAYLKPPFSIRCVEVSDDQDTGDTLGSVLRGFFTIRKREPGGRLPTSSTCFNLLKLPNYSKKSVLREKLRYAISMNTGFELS
inactive: saracatinib -0.028 | sotrastaurin 0.005 | alvocidib 0.122 | Tubastatin A 0.128 | [2] -0.032 | [4] 0.03 | filanesib 0.058 | zotarolimus 0.086 | idasanutlin 0.065 | [6] 0.247 | gefitinib -0.037 | lapatinib 0.212

TRABD (UniProt Q9H4I3)
UniProt Q9H4I3, sequence (Q9H4I3 whole entry, looked up): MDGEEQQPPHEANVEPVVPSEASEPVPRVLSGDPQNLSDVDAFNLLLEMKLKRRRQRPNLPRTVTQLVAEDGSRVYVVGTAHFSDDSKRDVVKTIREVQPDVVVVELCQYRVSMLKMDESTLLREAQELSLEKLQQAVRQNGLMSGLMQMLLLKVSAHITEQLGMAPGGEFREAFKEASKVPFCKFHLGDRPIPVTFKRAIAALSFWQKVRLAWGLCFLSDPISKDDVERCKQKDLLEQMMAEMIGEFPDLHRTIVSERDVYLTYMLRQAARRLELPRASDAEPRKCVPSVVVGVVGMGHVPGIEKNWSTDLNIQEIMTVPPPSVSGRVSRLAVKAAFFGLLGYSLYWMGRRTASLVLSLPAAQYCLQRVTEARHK
inactive: sotrastaurin 0.003 | alvocidib -0.151 | Tubastatin A 0.06 | [1] 0.131 | defactinib -0.096 | rucaparib 0.073 | encorafenib -0.01 | [3] -0.033 | [4] 0.001 | filanesib 0.051 | zotarolimus 0.11 | idasanutlin 0.167 | alisertib -0.109 | [6] 0.198 | gefitinib 0.149 | [5] -0.006 | lapatinib 0.081 | pictilisib 0.15
